According to PubChem BioAssay (NCI):
Where “and” joins values, the source holds several entries; their conditions need not be identical. Equal values may be shown once. About 83,000 compounds went through this panel and 20% of them were active in at least one assay; those are over-represented in the sample as a whole.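 Single-dose data. Exposure time 48 hours. Values below 10 considered active.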 Calls of active or inactive are those of the source.

These compounds were tested on HL-60(TB) leukemia (assay: NCI-60 one-dose screen, 48 h (100 = growth as untreated, 0 = no growth, -100 = all killed)). Conditions: 10 µM unless noted.

Compound | growth
COc1ccc2c(c1)OC1=C(C(=O)OC1)C2c1cc(OC)c2c(c1)OCCO2 (stereo not given) | -29.2% (active)
COC(=O)[C@@H](CCCCNC(=O)[C@]12CCC(C)(C)C[C@@H]1C1=CC[C@@H]3[C@@]4(C)C/C(=C/c5ccco5)C(=O)C(C)(C)[C@@H]4CC[C@@]3(C)[C@]1(C)CC2)NC(=O)[C@]12CCC(C)(C)C[C@@H]1C1=CC[C@@H]3[C@@]4(C)C/C(=C/c5ccco5)C(=O)C(C)(C)[C@@H]4CC[C@@]3(C)[C@]1(C)CC2 | 114% (inactive)
CCn1c(=S)sc2c(Nc3ccc(F)cc3)nc(-c3cccnc3)nc21 | 81.7% (inactive)
Nc1ccccc1Nc1ccccc1 | 23.5% (inactive) and 11.2% (inactive)
O=C(CCCn1c2c(sc3ccccc32)c(=O)n2nnc(-c3ccccc3)c12)NCCc1cnc[nH]1 | 82.4% (inactive)
NC(=O)Cc1nc(O)cc(=O)[nH]1 | 87.4% (inactive)
O=S(=O)(O)C1(O)CCCCC1 | 87.6% (inactive)
Nc1nc2c([nH]1)c1[nH]c3ccccc3c1c1[nH]c3ccccc3c21 | 25.5% (inactive)
CN(C)C(=S)Sc1ccc([N+](=O)[O-])cc1[N+](=O)[O-] | -5.16% (active)
COc1cc(-c2nc(SCC(C)C)nc(Nc3cccc4ccccc34)c2C#N)cc(OC)c1OC | 79.1% (inactive)
COc1cccc(NC(=O)Cn2cc(CN3CCN(c4ccnc5cc(Cl)ccc45)CC3)nn2)c1 | 124% (inactive)
COc1ccc(NC(=O)CSc2nc3ccc(Cl)cc3c(=O)n2-c2ccccc2C(F)(F)F)c(OC)c1OC | 105% (inactive)
O=S(=O)(NCCCNc1nccc(-c2c(-c3ccc(F)c(O)c3)nc3occn23)n1)c1ccccc1 | 84.3% (inactive)
NS(=O)(=O)N(c1cc(C(F)(F)F)cc(C(F)(F)F)c1)C1CCN(Cc2ccc(C(F)(F)F)cc2)CC1 | 37.3% (inactive)
Cc1ccc(NC2=C(Cl)C(=O)c3nc(C)ccc3C2=O)cc1 | -10.8% (active)
NC(=O)c1cc(Cl)ccc1NC(=O)c1ccccc1-c1ccccc1 | 1.29% (active)
Nc1nc(=S)c2ncn(C3OC(COP(=O)(O)O)C(O)C3O)c2[nH]1 (stereo not given) | 16.3% (inactive)
C/C=C/C(=O)OCCCCCCCCCCCC | 85.2% (inactive)
COCCNC(C(=O)c1ccccc1)c1ccccc1 (stereo not given) | 103% (inactive)
C=C1C(=O)O[C@H]2[C@H]1CC/C(Cn1cc(CNC(=O)c3cc4ccccc4[nH]3)nn1)=C\CC[C@@]1(C)O[C@@H]21 | -20.8% (active)

Compound | growth
O=S(=O)(Nc1ccc(F)c(Cl)c1)c1ccc(-c2cnc(C3CC3)o2)cc1 | 8.62% (active)
COc1nc2c(cc1S(=O)(=O)c1ccccc1)CCc1c-2cnn1-c1ccccc1Cl | 39.9% (inactive)
O=C(O)C1C(c2ccccc2)c2ccccc2C(O)C1CO (stereo not given) | 102% (inactive)
N#CC1=C(N)Oc2cc(N)ccc2C1c1cccnc1 (stereo not given) | 96.6% (inactive)
Nc1ncnc2c1c(-c1cccc(Cl)c1)nn2CC(=O)N1CCOCC1 | 101% (inactive)
C#CCn1cc(C=C2C(=O)NC(=S)NC2=O)c2cc(Cl)ccc21 | -4.45% (active)
O=C1Nc2ccccc2/C1=C/c1cn(C(=O)c2c(Cl)cccc2Cl)c2ccccc12 | 72.1% (inactive)
O=C(Nn1c2c(sc1=NCc1ccccc1)C(=O)c1ccccc1C2=O)c1cc2ccc1CCc1ccc(cc1)CC2 | 27% (inactive)
CC(=O)c1cccc(OC(=O)c2ccccc2)c1 | 79.9% (inactive)
COc1ccc(-c2cc(/C=C3\C(=O)Nc4cc(Cl)ccc43)[nH]n2)cc1OC | 53% (inactive)
COc1cc(C)c(Cl)cc1C1=NN(c2ccc(S(N)(=O)=O)cc2)C(/C=C/c2ccccc2)C1 (stereo not given) | 63.6% (inactive)
COc1c(B(O)O)cccc1-c1nc2c(F)cc3[nH]ncc3c2c2c1CCCC2 | -28.3% (active)
COCCNC(=O)c1ccc(-c2nc3ccc4[nH]ncc4c3c3c2CCCC3)cc1 | 11.4% (inactive)
N=C(N)c1ccc(-c2ccc(-c3ccccc3)o2)nc1 | 54.1% (inactive)
O=C(N/N=C/c1ccc(F)cc1)c1ccccc1Nc1cccc(C(F)(F)F)c1 | 88.1% (inactive)
CN1CCN(c2nc(NCCCCNc3ccnc4cc(Cl)ccc34)c3ccccc3n2)CC1 | 28.6% (inactive)
COc1cc2c(cc1OC)C(Cc1cc(OC)c(OC)cc1[N+](=O)[O-])=NCC2 | 63.1% (inactive)
C#Cc1ccc(-n2c(/C=C/c3ccc(Cl)c(F)c3)nc3ncccc3c2=O)cc1 | -35.9% (active)
CC(=O)Nc1ccc(Sc2ccc(NC(C)=O)cc2)cc1 | 73.1% (inactive)
CCCCCCCCCCCCCCCC[N+](C)(C)CCN(Cc1ccc(OC)cc1)c1ncccn1 | -52.7% (active) and -2.88% (active)
